According to PubChem BioAssay AID2242 (National Center for Advancing Translational Sciences (NCATS), 2010):
In all, about 200,000 compounds went through this assay and about 720 (0.36%) were called active. Inconclusive results (about 8%) are left out. The call rests on the fitted dose curve; in most records, active means well fitted activation curve with a large enough effect; inconclusive means small, poorly fitted or top-dose-only effect, or effect the other way, or another doubt; inactive means flat fitted curve, though single readings scatter. The list shows a part of the results.

What follows are compounds tested against Lysosomal alpha-glucosidase (Homo sapiens) (UniProt P10253) (assay: qHTS Assay for Activators of Human alpha-Glucosidase as a Potential Chaperone Treatment of Pompe Disease). Conditions: purified enzyme, 4-MU-alpha-glucoside fluorescence, 20 min; series mostly up to 76.9 µM.
How it was run: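 Compounds titrated up to 77 uM against 4 nM enzyme and 400 uM methylumbelliferyl substrate at room temperature, 20 min, pH 5.0. Basic stop, then 4-methylumbelliferone fluorescence (365/440 nm) normalized to no-enzyme and enzyme controls; Hill-equation AC50.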
Further: nearly all actives have a fitted effect of over 80% in size.
Potency means the concentration at half of the fitted maximal effect.

Potency, active:
COC(=O)c1ccc2c(=O)n(CCCCCC(=O)O)c(=O)[nH]c2c1 31.6 µM
CN(C)CCNc1oc(/C=C/c2ccccc2)nc1C#N 35.5 µM
CCC(=O)Nc1c(C#N)c2nc3ccccc3nc2n1-c1ccccc1C 39.8 µM
CN1c2ccccc2-c2nc3ccccc3n2C1c1cccs1 (stereo unspecified) 35.5 µM
CCOC(=O)c1cc2c(=O)n3ccccc3nc2n(CCCOC)c1=NC(=O)C(C)(C)C 35.5 µM
COCCNc1cc(C)nc2c3c(C)cc(C)nc3nn12 35.5 µM
CCC(C)NC(=O)CCC(=O)Nc1ccc2nc(N3CCOCC3)cc(C)c2c1 (stereo unspecified) 35.5 µM
O=C(c1cc2c(s1)-c1ccccc1OC2)N1CCCC1 28.2 µM
Cc1cc(=O)n2cccc(O)c2n1 25.1 µM
COC(=O)C1=CN(C2CC2)C=C(C(=O)OC)C1c1ccc(C(=O)OC)cc1 35.5 µM
CC1CN(c2oc(-c3cccs3)nc2C#N)CC(C)O1 (stereo unspecified) 35.5 µM
COc1ccccc1NC(=O)CSc1nc2c(sc3ccccc32)c(=O)n1CCN(C)C 35.5 µM
CCOC(=O)c1cc2c(=O)n3ccccc3nc2n(CCOC)c1=NC(=O)c1ccncc1 31.6 µM
Cn1c(C(=O)N2CCc3ccccc3C2)cc2c(=O)n3ccccc3nc21 31.6 µM
CCCCCn1c(=NC(C)=O)c(C#N)cc2c(=O)n3ccccc3nc21 35.5 µM
Cc1c(O)ccc2c(CN3CCN(CCO)CC3)cc(=O)oc12 35.5 µM
CNC(=O)c1cc2ccc(OC)cc2oc1=O 28.2 µM
Cc1c(O)ccc2c3c(c(=O)oc12)CCC(C)C3 (stereo unspecified) 35.5 µM
CC(C)(C)OC(=O)c1c(N)n(CCCN2CCCC2=O)c2nc3ccccc3nc12 31.6 µM
Cc1cc(=O)oc2cc(OC(=O)c3nn(C(C)C)c(=O)c4ccccc34)ccc12 35.5 µM
CCOP(=O)(OCC)c1nc(/C=C/c2ccccc2)oc1NCc1ccc(OC)cc1 35.5 µM
CCc1cc(=O)oc2c(CN3CCN(C)CC3)c(O)c(Cl)cc12 31.6 µM
Cc1cccc(C2=NN(c3ccc(Br)cc3)[C@@H](C(=O)N3CCOC3=O)[C@@H]2c2ccc(F)cc2)c1 31.6 µM
Cc1cc(C)c2c(n1)nn1c(NCCN3CCOCC3)cc(C)nc21 28.2 µM
C/C(=N\NC(=O)CC#N)c1cc2ccc(O)cc2oc1=O 35.5 µM
Nc1ccccc1-c1nnc(-c2ccc(-c3ccccc3)cc2)o1 35.5 µM
